The supplement of paper PMC8728848
This excerpt belongs to a sample that is enriched for the strongest signals.

What was measured:
Assay in all cases: glycan array binding signal (z-score within array); higher = stronger binding
Details in all cases: glycan notation: IUPAC condensed, linker removed
[1] = target: Fuc(a1-2)Gal(b1-4)GlcNAc(b1-2)Man(a1-3)[Fuc(a1-2)Gal(b1-4)GlcNAc(b1-2)Man(a1-6)]Man(b1-4)GlcNAc(b1-4)GlcNAc
Method in brief: (§1)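 Columns mapping to the same glycan were averaged after glycan names were converted to IUPAC-condensed notation. The data come from 3228 arrays in the Consortium for Functional Glycomics database, limited to those with an available protein sequence. Binding is reported as a within-array Z-score averaged across arrays of one protein sequence and across linkers.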

[2] = target: Fuc(a1-2)Gal(b1-4)[Fuc(a1-3)]GlcNAc(b1-2)Man(a1-3)[Fuc(a1-2)Gal(b1-4)[Fuc(a1-3)]GlcNAc(b1-2)Man(a1-6)]Man(b1-4)GlcNAc(b1-4)[Fuc(a1-6)]GlcNAc
Method in brief: as §1

[3] = target: Fuc(a1-2)Gal(b1-4)[Fuc(a1-3)]GlcNAc(b1-3)GalNAc
Method in brief: as §1

[4] = target: Fuc(a1-2)Gal3S(b1-4)GlcNAc
Method in brief: as §1

Fuc(a1-2)Gal6S(b1-4)Glc = target: Fuc(a1-2)Gal6S(b1-4)Glc
Method in brief: as §1

[5] = target: Fuc(a1-2)[GalNAc(a1-3)]Gal(b1-4)GlcNAc(b1-2)Man(a1-3)[Fuc(a1-2)[GalNAc(a1-3)]Gal(b1-4)GlcNAc(b1-2)Man(a1-6)]Man(b1-4)GlcNAc(b1-4)[Fuc(a1-6)]GlcNAc
Method in brief: as §1

[6] = target: Fuc(a1-3)[Gal(b1-4)]GlcNAc(b1-2)Man(a1-3)[Fuc(a1-3)[Gal(b1-4)]GlcNAc(b1-2)Man(a1-6)]Man(b1-4)GlcNAc(b1-4)[Fuc(a1-6)]GlcNAc
Method in brief: as §1

Gal(a1-3)Gal(b1-4)GlcNAc = target: Gal(a1-3)Gal(b1-4)GlcNAc
Method in brief: as §1

[7] = target: Gal(a1-3)Gal(b1-4)GlcNAc(b1-2)Man(a1-3)[Gal(a1-3)Gal(b1-4)GlcNAc(b1-2)Man(a1-6)]Man(b1-4)GlcNAc(b1-4)GlcNAc
Method in brief: as §1

[8] = target: Gal(a1-4)Gal(b1-3)GlcNAc(b1-2)Man(a1-3)[Gal(a1-4)Gal(b1-3)GlcNAc(b1-2)Man(a1-6)]Man(b1-4)GlcNAc(b1-4)GlcNAc
Method in brief: as §1

[9] = target: Gal(a1-4)Gal(b1-4)GlcNAc(b1-2)Man(a1-3)[Gal(a1-4)Gal(b1-4)GlcNAc(b1-2)Man(a1-6)]Man(b1-4)GlcNAc(b1-4)GlcNAc
Method in brief: as §1

Gal(b1-3)Gal(b1-4)GlcNAc = target: Gal(b1-3)Gal(b1-4)GlcNAc
Method in brief: as §1

[10] = target: Gal(b1-3)GalNAc(b1-3)Gal(a1-4)Gal(b1-4)Glc
Method in brief: as §1

Gal(b1-3)GlcNAc(b1-2)Man = target: Gal(b1-3)GlcNAc(b1-2)Man
Method in brief: as §1

[11] = target: Gal(b1-3)GlcNAc(b1-2)Man(a1-3)[Gal(b1-3)GlcNAc(b1-2)Man(a1-6)]Man(b1-4)GlcNAc(b1-4)GlcNAc
Method in brief: as §1

[12] = target: Gal(b1-3)[Fuc(a1-4)]GlcNAc(b1-2)Man(a1-3)[Gal(b1-3)[Fuc(a1-4)]GlcNAc(b1-2)Man(a1-6)]Man(b1-4)GlcNAc(b1-4)[Fuc(a1-6)]GlcNAc
Method in brief: as §1

[13] = target: Gal(b1-4)GalNAc(a1-3)[Fuc(a1-2)]Gal(b1-4)GlcNAc
Method in brief: as §1

[14] = target: Gal(b1-4)GlcNAc(b1-2)Man(a1-3)Man(b1-4)GlcNAc(b1-4)GlcNAc
Method in brief: as §1

[15] = target: Gal(b1-4)GlcNAc(b1-2)Man(a1-3)[Gal(b1-4)GlcNAc(b1-2)Man(a1-6)]Man(b1-4)GlcNAc(b1-4)[Fuc(a1-6)]GlcNAc
Method in brief: as §1

[16] = target: Gal(b1-4)GlcNAc(b1-2)Man(a1-6)[GlcNAc(b1-2)Man(a1-3)]Man(b1-4)GlcNAc(b1-4)GlcNAc
Method in brief: as §1

[17] = target: Gal(b1-4)GlcNAc(b1-2)[Gal(b1-4)GlcNAc(b1-6)]Man(a1-6)[Gal(b1-4)GlcNAc(b1-2)Man(a1-3)]Man(b1-4)GlcNAc(b1-4)GlcNAc
Method in brief: as §1

[18] = target: Gal(b1-4)GlcNAc(b1-3)Gal(b1-4)GlcNAc(b1-2)Man(a1-3)[Gal(b1-4)GlcNAc(b1-3)Gal(b1-4)GlcNAc(b1-2)Man(a1-6)]Man(b1-4)GlcNAc(b1-4)[Fuc(a1-6)]GlcNAc
Method in brief: as §1

[19] = target: Gal(b1-4)GlcNAc(b1-3)Gal(b1-4)GlcNAc(b1-2)[Gal(b1-4)GlcNAc(b1-3)Gal(b1-4)GlcNAc(b1-6)]Man(a1-6)[Gal(b1-4)GlcNAc(b1-3)Gal(b1-4)GlcNAc(b1-2)Man(a1-3)]Man(b1-4)GlcNAc(b1-4)GlcNAc
Method in brief: as §1

[20] = target: Gal(b1-4)GlcNAc(b1-3)Gal(b1-4)GlcNAc(b1-3)Gal(b1-4)GlcNAc(b1-3)Gal(b1-4)GlcNAc(b1-2)Man(a1-3)[Gal(b1-4)GlcNAc(b1-3)Gal(b1-4)GlcNAc(b1-3)Gal(b1-4)GlcNAc(b1-3)Gal(b1-4)GlcNAc(b1-2)Man(a1-6)]Man(b1-4)GlcNAc(b1-4)[Fuc(a1-6)]GlcNAc
Method in brief: as §1

[21] = target: Gal(b1-4)GlcNAc(b1-3)[GlcNAc(b1-6)]Gal(b1-4)GlcNAc
Method in brief: as §1

Gal6S(b1-4)Glc6S = target: Gal6S(b1-4)Glc6S
Method in brief: as §1

Glc(a1-6)Glc(a1-6)Glc = target: Glc(a1-6)Glc(a1-6)Glc
Method in brief: as §1

[22] = target: GlcNAc(a1-4)Gal(b1-4)GlcNAc(b1-3)Gal(b1-4)GlcNAc
Method in brief: as §1

[23] = target: GlcNAc(b1-2)Man(a1-3)[GlcNAc(b1-4)][GlcNAc(b1-2)Man(a1-6)]Man(b1-4)GlcNAc(b1-4)GlcNAc
Method in brief: as §1

[24] = target: GlcNAc(b1-3)Gal(b1-4)GlcNAc(b1-3)Gal(b1-4)GlcNAc(b1-2)[GlcNAc(b1-3)Gal(b1-4)GlcNAc(b1-3)Gal(b1-4)GlcNAc(b1-6)]Man(a1-6)[GlcNAc(b1-3)Gal(b1-4)GlcNAc(b1-3)Gal(b1-4)GlcNAc(b1-2)Man(a1-3)]Man(b1-4)GlcNAc(b1-4)[Fuc(a1-6)]GlcNAc
Method in brief: as §1

B1: PX9961T-pdi-555-33-555 (Parabacteroides distasonis) (protein)
chain: FDEETAFQSPTLVYVNTVASLYNNMFKIMGNDRHVYDLNTFSSDEAMLPCRIGDWEDGGLWQNIFLHRWGTMNDLTKNSWDFLYEQIGKCNQSVDKLQAFAEEQPDVEYFKVYLEEVRAVRAFFYYELLDLFARVPLVTSSTTPMSEVKQSERSVVFNFVRSELEEALPYLSDNRSNQKGEYYGRITKPVAYMILAKLALNAEVYADDNWTDGNRPAGKNIKFTVDGKEMNAWEATIAYVDKLEALGYKLQGNFSENFAVANETSVENIFTVPMDPVAYPDAKDYNLVRTRHYDHATAYGQSGWNGSCATVKAMNVFKFGTADEDPRCKLTYFTGEVTGPDGKTIYTEWDGQKVPLKYEPNAPKVYMDASDGLLVKTAGARMAKYEFDQNAQDGGNLHGNDCVIFRFADALLMKAEAKIRLGQNGDDEVNQVRNRVGAKPLQNVTLDTLLDERMLELAWEGVRRQDLIRFGKFTEATVDRYVGVKHFASSLDYQEDKTGYTTVFSIYADILSLNPNLTQNPGY
glycan array binding signal (z-score) [1]: 1.91
glycan array binding signal (z-score) [2]: 0.323
glycan array binding signal (z-score) [3]: -0.359
glycan array binding signal (z-score) [4]: -0.354
glycan array binding signal (z-score) (Fuc(a1-2)Gal6S(b1-4)Glc): -0.589
glycan array binding signal (z-score) [5]: 2.12
glycan array binding signal (z-score) [6]: -0.637
glycan array binding signal (z-score) (Gal(a1-3)Gal(b1-4)GlcNAc): 0.037
glycan array binding signal (z-score) [7]: 0.963
glycan array binding signal (z-score) [8]: 2.7
glycan array binding signal (z-score) [9]: 1.51
glycan array binding signal (z-score) (Gal(b1-3)Gal(b1-4)GlcNAc): -0.663
glycan array binding signal (z-score) [10]: -0.576
glycan array binding signal (z-score) (Gal(b1-3)GlcNAc(b1-2)Man): 0.661
glycan array binding signal (z-score) [11]: -0.248
glycan array binding signal (z-score) [12]: -0.151
glycan array binding signal (z-score) [13]: -0.527
glycan array binding signal (z-score) [14]: -0.441
glycan array binding signal (z-score) [15]: 0.171
glycan array binding signal (z-score) [16]: -0.306
glycan array binding signal (z-score) [17]: -0.161
glycan array binding signal (z-score) [18]: 0.672
glycan array binding signal (z-score) [19]: 1.53
glycan array binding signal (z-score) [20]: 0.109
glycan array binding signal (z-score) [21]: -0.222
glycan array binding signal (z-score) (Gal6S(b1-4)Glc6S): -0.372
glycan array binding signal (z-score) (Glc(a1-6)Glc(a1-6)Glc): 0.357
glycan array binding signal (z-score) [22]: -0.402
glycan array binding signal (z-score) [23]: -0.416
glycan array binding signal (z-score) [24]: -0.298
